aSyn rescue – qHTS of alpha-syn Inhibitors; Yeast expressing alpha-synuclein, growth rescue, BacTiter-Glo, 24 h; Potency, µM (series often up to 46.1 µM), without a hit: at the top dose growth rescue (activation), most hits filed as activators; hit rate 0.14% among 370,000; AID 652106, 2013; also: % of control where 0% means no effect; nearly all actives have a fitted effect of over 65% in size
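Galactose-induced alpha-syn yeast (OD600=0.02, raffinose-pregrown) + pinned cpd, 24 hr, 30 deg C; growth by BacTiter-Glo luminescence. Growth restoration scores as activation.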
Mito fusion yeast – qHTS Assay for Small Molecule Inhibitors of Mitochondrial Division or Activators of Mitochondrial Fusion | S. cerevisiae fusion-defective mutant growth rescue, CellTiterGlo 48 h | Potency, µM (doses to about 46.1 µM), without a hit: top-dose growth rescue (activation), hits mostly activators | hit rate 0.23% among 320,000 | AID 485298, 2010; also: % of control where 0% means no effect; nearly all actives have a fitted effect of over 45% in size
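Temperature-sensitive fusion-defective S. cerevisiae (e.g. fzo1-1, mgm1-5) were grown with compound in YPEG medium (3% ethanol, 3% glycerol) for 48 hours at 37C. Growth rescue was measured as viability by CellTiterGlo luminescence after 10 minutes at ambient.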
Abeta yeast res – qHTS for compounds that reverse cellular toxicity of Amyloid beta (A-beta) peptide in yeast: Primary Screen; yeast expressing A-beta42, growth rescue, OD600, 48 h; response scale: 0% DMSO, 100% iron-clioquinol control; Potency, µM (highest dose often 46.1 µM), actives largely listed as activators; hit rate 0.063% among 410,000; AID 1347071, 2019; also: nearly all actives have a fitted effect of over 55% in size
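Yeast A-beta toxicity model in growth medium with pinned compounds, 48 h at 30 C; growth read as absorbance at 600 nm. Normalized to FeCl3/clioquinol equimolar mix (positive) and DMSO (negative).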
TDP-43 yeast inh – qHTS of TDP-43 Inhibitors | TDP-43 expressing yeast growth rescue, BacTiter-Glo, 24 h | Potency, µM (series often up to 46.1 µM), for the others: at the top dose growth rescue (activation), usual class: activators | hit rate 1.8% among 410,000; also: % of control where 0% means no effect; nearly all actives have a fitted effect of over 50% in size
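In this qHTS, compounds that restore growth of yeast expressing TDP-43 appear as activators. Cells (OD600=0.02, galactose medium, raffinose-pregrown) are incubated with compound 24 hr at 30 deg C and growth is quantified by BacTiter-Glo.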
FUS yeast rescue – qHTS for Suppressors of FUS Proteinopathy: Primary screen using FUS-linked yeast assay | S. cerevisiae FUS-expressing, growth rescue, OD600, 24 h | hit rate 0.24% among 390,000 | Potency, µM (highest dose often 76.6 µM), hits mostly activators;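 also: plate controls were DMSO vehicle for no effect and reference control for full effect; nearly all actives have a fitted effect of over 55% in size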
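Galactose (2%) drives FUS expression in yeast precultured in raffinose; seeding density OD 0.005. Test compounds incubated 24hr at 30C and 99% humidity before absorbance at 600 nm was measured.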
* marks the source's active call; other numbers are inactive results; i = inactive; ? = inconclusive; . = not tested or not shown; [ ] = another dose, or the depositor's remark. Sampled rows, rich in hits. Any-hit rate of the full collection: about 2.2%. Calls follow the shape of the dose curve; as a rule, active = well fitted curve in the direction sought with a large enough effect; inconclusive = small, poorly fitted or top-dose-only effect, or another doubt; inactive = no such curve, though single readings can be large; an effect the other way counts as inactive or inconclusive. Potency is read from the fitted curve at half-maximal effect.

SMILES | aSyn rescue | Mito fusion yeast | Abeta yeast res | TDP-43 yeast inh | FUS yeast rescue
COc1cccc(NC(=O)Cn2c(=O)n(Cc3ccc4c(c3)OCO4)c(=O)c3oc4ccccc4c32)c1 | . | . | i | 8% | i
CCCN1CNc2c(c(=O)[nH]c(=S)n2CCC(C)(C)C)C1 | 4% | . | . | . | .
S=C(N/N=C/c1ccc2ncccc2c1)Nc1ccccc1 | 5% | 13% | ? | 13µM* | i
C=CCC[C@@H](Cc1ccc(F)cc1)C(=O)OC[C@@H]1CCCN1C(=O)[C@@H](CC=C)CC(=O)N(CCO)Cc1ccccc1 | -1% | . | i | -5% | 20µM*
Cc1ccc2[nH]c(=O)c(CN(C(=O)c3cccc(Cl)c3)C(C)(C)C)cc2c1 | . | . | i | 19% | i
O=c1c2sc(-c3ccccc3)cc2nc2n1CCC2 | ? | 22% | i | 13µM* | i
O=C(CSc1nc2ccccc2o1)NN=C/C=C\c1ccccc1[N+](=O)[O-] | . | . | . | . | i
Cc1cccc(OCCNc2ccc([N+](=O)[O-])cn2)c1 | 2% | 5% | i | 13µM* | i
O=C(/C=C/c1ccccc1)NC(=S)NNC(=O)c1cccnc1 | 7% | -3% | ? | 16µM* | i
CC1(C(=O)Nc2ccc(F)cc2F)CCN1C(=O)Cc1ccc(Cl)cc1Cl (stereo not drawn) | 14% | . | i | 16µM* | i
CC1CCN(c2cc(C#N)c(C#N)cc2[N+](=O)[O-])CC1 | -15% | -3% | i | 5% | i
CC1(C)CN(c2ccc(Br)cc2)C(=O)[C@H]1CC(=O)Nc1ccccc1 | 12% | . | i | 18µM* | i
COc1ccccc1Cn1c(/C=C/c2ccccc2)nc2ccccc21 | -29% | 27% | i | 20µM* | .
CS(=O)(=O)Nc1cccc(-c2cc(NC=O)c3ncc(-c4ccc(F)cc4)n3c2)c1 | 5% | . | i | 0% | ?
CCN(CC)C(=O)CC[C@H]1CC[C@]2(CCCN(C3CCCCC3)C2)O1 | . | . | . | . | i
Cc1ccc(-n2c(SCc3nc(-c4ccccc4C)no3)nnc2-c2ccncc2)cc1C | . | . | i | 32µM* | i
COc1ccc(OC)c(-c2nnc3n2N=C(c2ccc(OC)c(OCC4CC4)c2)CS3)c1 | . | . | i | . | 28µM*
CNc1ccc(C=C2c3ccccc3-c3ccccc32)cc1 | -19% | . | . | . | .
CCCc1cc(N2CCN(c3ccccc3)CC2)n2cnnc2n1 | . | . | i | 20µM* | i
Cc1cc(C(=O)N/N=C/c2ccc(OCc3ccccc3)cc2)c(C)o1 | 2% | 0% | ? | 13µM* | i
CC(=O)c1cccc(NC(=O)c2cc3sc(Cl)cc3n2C)c1 | . | . | i | 13%[9.22 µM] | i
CC(=O)N1CCN(c2ncnc3sc(-c4ccccc4)cc23)CC1 | -3% | 4% | i | 16% | i
CCCOC(=O)c1c(N)sc(C(=O)OCC)c1C | 4% | 22% | i | 7.9µM* | i
Cc1cccc(NC(=O)CN2C(=O)N/C(=C/c3cc(C)n(C(C)C)c3C)C2=O)c1 | 21% | -4% | i | -9% | 20µM*
O=S1(=O)C=CCN1Cc1cn(Cc2ccc(C(F)(F)F)cc2)nn1 | . | . | . | . | i
SMILES | aSyn rescue | Mito fusion yeast | Abeta yeast res | TDP-43 yeast inh | FUS yeast rescue
Cc1cc(C)nc(/N=c2/ssnc2Cl)c1 | -65% | -17% | i | 2.8µM* | .
CC(C)Oc1ccc(CSC(=N)N)cc1 | -3% | 2% | i | 0% | i
CCc1cccc(C)c1NC(=O)Cn1nc(C)c2nn(-c3ccc(Cl)cc3)c(C)c2c1=O | . | . | i | -1% | ?
S=C(NCc1ccc(Cl)cc1)Nc1ccccc1 | 9% | -5% | 13µM* | ? | i
Cc1ccc(CNC(=O)C(=O)NCC(c2cccs2)S(=O)(=O)c2ccc(C)cc2)cc1 (stereo not drawn) | . | . | i | 3% | i
COc1ccc(OC)c(S(=O)(=O)Nc2cc3c(cc2C)n(C)c(=O)c(=O)n3C)c1 | . | . | i | 21% | i
